This is a sample that favours compounds with a hit; in the whole collection about 0.24% have one here.
Casp1 inh – qHTS Assay for Allosteric/Competitive Inhibitors of Caspase-1; Caspase-1 enzyme, Ac-WEHD-AFC fluorogenic rate; Potency, µM (doses to about 57.5 µM), for inactives: top-dose activity change, negative = inhibition, most hits filed as inhibitors; P29466; 75,000 tested, 0.03% active;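 note: potency is the fitted concentration of half-maximal effect; plate controls were vehicle for no effect and no substrate for full effect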
Target sequence (P29466 120-297 limits assumed): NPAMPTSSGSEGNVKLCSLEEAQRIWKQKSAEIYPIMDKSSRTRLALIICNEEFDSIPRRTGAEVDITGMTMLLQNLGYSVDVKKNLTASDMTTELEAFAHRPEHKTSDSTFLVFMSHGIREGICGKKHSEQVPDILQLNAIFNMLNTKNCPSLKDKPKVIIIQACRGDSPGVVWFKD
Target sequence (P29466 317-404 limits assumed): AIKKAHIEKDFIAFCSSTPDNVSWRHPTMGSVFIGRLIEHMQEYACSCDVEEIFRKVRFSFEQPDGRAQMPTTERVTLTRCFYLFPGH
HBB splice mod – qHTS Assay for Modulators of Hemoglobin Beta Chain Splicing | HBB splicing reporter cell assay, activation; EGFP reporter with mutant IVS2-654 intron; response scale: normalised to 500 nM splice-correcting PNA | Potency, µM (titrated, usually from 46.1 µM), for the others: at the highest dose activation, actives largely listed as activators | 65,000 tested, 0.06% active; note: potency is the fitted concentration of half-maximal effect; 0% is about no effect
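HeLa cells stably expressing EGFP interrupted by mutant beta-globin intron 2 (IVS2-654), 500/well in 2% FCS. Treated with compound for 2 days at 37C. Splicing correction scored as total well GFP intensity (488 nm excitation, 500-520 nm emission); 500 nM antisense PNA served as control.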
USP2a inh – qHTS Assay for Inhibitors of Ubiquitin-specific Protease USP2a; Ubiquitin carboxyl-terminal hydrolase 2 (Homo sapiens), O75604; Potency, µM (titrated, usually from 38.3 µM), for the others: top-dose activity change, negative = inhibition, actives largely listed as inhibitors; 60,000 tested, 0.1% active; USP2a enzymatic assay, qHTS inhibition; note: potency is the fitted concentration of half-maximal effect; nearly all actives have a fitted effect of over 60% in size
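20 nM USP2 core + cpd, 30 min RT; add 20 nM Ub-PLA2/20 uM NBD C6-HPC; read Ex460/Em535 at 0 h and 2.5 h. Normalized to NEM; qHTS curve fit/classification.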
Ub-GFP proteasome – Ubiquitin-GFP Assay; AID 526, 2006; Ubiquitin-GFP reporter cells, proteasome inhibition, GFP fluorescence; response scale: untreated = 0%, 10 µM MG-132 = 100%; 67,000 tested, under 10 active; Potency, µM (top dose mostly 45.9 µM), for inactives: at the top dose activation (GFP accumulation), usual class: activators; active = well fitted activation curve with a large enough effect, not every such curve was filed as active; inconclusive = small, poorly fitted or top-dose-only effect, or another doubt; inactive = no such curve, though single readings can be large or run the other way; note: potency is the fitted concentration of half-maximal effect
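Reporter cells (U2OS, ubiquitin-G76V-GFP fusion) are plated overnight, then treated 4 hr at 37 °C with compound titrations from 46 uM down to 2.9 nM. Activity is scaled against untreated cells and 10 uM MG-132.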
Caspase-7 inhib – qHTS Assay for Allosteric/Competitive Inhibitors of Caspase-7; recombinant caspase-7, Ac-DEVD-AFC fluorescence rate; 75,000 tested, 0.02% active; Potency, µM (doses to about 57.5 µM), for the others: top-dose activity change, negative = inhibition, actives largely listed as inhibitors; P55210; active = well fitted inhibition curve with a large enough effect in the main read-out, with a control signal flat, not every such curve was filed as active; inconclusive = small, poorly fitted or top-dose-only effect, or a change in a side signal; note: potency is the fitted concentration of half-maximal effect; % of control where 0% means no effect
Target sequence (P55210 24-198 limits assumed): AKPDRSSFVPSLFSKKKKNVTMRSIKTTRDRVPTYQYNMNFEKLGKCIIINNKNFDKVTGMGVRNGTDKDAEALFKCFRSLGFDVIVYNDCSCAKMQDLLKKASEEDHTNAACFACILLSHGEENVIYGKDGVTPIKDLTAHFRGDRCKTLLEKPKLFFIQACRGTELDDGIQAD
Target sequence (P55210 207-303 limits assumed): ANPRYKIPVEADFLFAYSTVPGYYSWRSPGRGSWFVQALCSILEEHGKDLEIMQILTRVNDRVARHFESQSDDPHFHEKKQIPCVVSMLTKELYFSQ
Epigenetic mod – qHTS Assay for Epigenetic Modulators. mouse C127i GFP locus derepression, cytometry, 30 h. Potency, µM (top dose mostly 46.1 µM), for the others: top-dose GFP derepression (activation). 68,000 tested, 0.09% active. AID 597, 2007; note: % of control where 0% means no effect
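Derepression screen: silenced CMV-GFP reporter in murine C127i cells, 30 h compound incubation at 37 C, washed cells imaged by laser-scanning cytometer to enumerate GFP-expressing objects of 20 to 120 um.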
* hit, by the source's call; ? = inconclusive; . = not tested or not shown; [ ] = another dose, or the depositor's remark. Unless noted, calls come from the whole dose curve; as a rule, active = well fitted curve in the direction sought with a large enough effect; inconclusive = small, poorly fitted or top-dose-only effect, or another doubt; inactive = no such curve, though single readings can be large; an effect the other way counts as inactive or inconclusive.

SMILES | Casp1 inh | HBB splice mod | USP2a inh | Ub-GFP proteasome | Caspase-7 inhib | Epigenetic mod
Cc1ccc(NC(=O)CSCC(N)=O)cc1C | ? | 8.6% | 38.8% | -3.0% | ? | 15.8µM*
Nc1nc(N)nc(CCCCc2nc(N)nc(N)n2)n1 | . | 2.3%[9.22 µM] | . | -6.9%[9.17 µM] | . | 5.6%[9.22 µM]
CC(=O)S[C@@H]1CC2=CC(=O)CC[C@@]2(C)[C@H]2CC[C@]3(C)[C@H](CC[C@@]34CCC(=O)O4)[C@H]12 | 0.8% | 0.6% | 18.2% | 8.2% | 2.4% | 0.0%
CN1CCN(Cc2cc(COCc3ccccc3)c3cccnc3c2O)CC1 | -0.6% | 0.5% | 23.2% | -7.8% | -1.0% | 6.31µM*
O=C(O)Cn1c(=O)oc2cc(S(=O)(=O)NC3CCCCC3)ccc21 | -3.1% | -0.2% | . | -3.8% | 0.4% | .
O=C1Cc2ccccc2C(=O)N1CCc1ccccc1 | 5.01µM* | 0.2% | . | 2.2% | 6.31µM* | 0.0%
C/C1=C2N=C(/C=C3N=C(/C(C)=C4\[N-]C(C)(C5N=C1C(C)(CCC(=O)NCC(C)OP(=O)([O-])O[C@H]1C(O)C(n6cnc7cc(C)c(C)cc76)O[C@@H]1CO)C5CC(N)=O)C(C)(CC(N)=O)C4CCC(N)=O)C(C)(CC(N)=O)C\3CCC(N)=O)C(C)(C)C/2CCC(N)=O.[CH2-]C1OC(n2cnc3c(N)ncnc32)C(O)C1O.[Co] (some centres undefined) | ? | . | 3.16µM* | . | -17.6% | .
Cc1ccc(NC(=O)Cn2cccc2)cc1C | -1.9% | -0.4% | 18.6% | -1.6% | 0.1% | 0.1%
COc1ccc(-c2c(O)c3c(OC)c4c(cc3oc2=O)OC(C)(C)C=C4)cc1 | 4.3% | . | 10µM* | . | -0.1% | .
FC(F)(F)c1ccccc1-c1nc(N2CCOCC2)c2ccccc2n1 | -2.1% | -0.3% | 10µM* | 2.5% | -26.9% | 5.0%[9.22 µM]
CCCCCCC(=O)N1CCC(c2nc3c(nnn3Cc3ccccc3Cl)c(=O)[nH]2)CC1 | -4.4% | -0.1%[57.5 µM] | . | -3.2% | 12.6µM* | -1.4%
C[C@@]12CCC(=O)C=C1CC[C@H]1[C@H]3CC[C@](O)(C(=O)CO)[C@]3(C)CC[C@@H]12 | . | 3.6% | . | -6.9% | . | -1.1%
O=C(OC1Cc2c(O)cc(O)cc2OC1c1cc(O)c(O)c(O)c1-c1c(C2Oc3cc(O)cc(O)c3CC2O)cc(O)c(O)c1O)c1cc(O)c(O)c(O)c1 (centres undefined) | -0.1% | . | 10µM* | . | -27.5% | .
C[C@]12C=CC(=O)C=C1CC[C@@H]1[C@H]3C[C@@H](O)[C@](O)(C(=O)CO)[C@]3(C)C[C@H](O)[C@]12F | . | 0.6% | . | -3.3% | . | -1.7%
C/C(=C\COc1cc(=O)[nH]c2ccccc12)CC[C@@H](O)C(C)(C)O | . | . | . | -6.5% | . | 2.3%[9.22 µM]
O=C(N1CCCCC1)N1CCCN(C(=O)N2CCCCC2)CC1 | -1.2% | -0.6% | -2.7% | 1.6% | -2.7% | -2.7%
C#C[C@@]1(O)CC[C@H]2[C@H]3CCC4=Cc5oncc5C[C@]4(C)[C@@H]3CC[C@@]21C | . | -0.7% | . | -3.9% | . | -1.1%
O=C1OC(O)C(C(Cl)Cl)=C1Cl (centres undefined) | 3.3% | -0.5% | . | . | 0.6% | .
CC1=C(/C=C/C(C)=C/C=C/C(C)=C/C(=O)O)C(C)(C)CCC1 | -0.6% | . | . | . | 1.7% | 10µM*
O=C(Oc1cccc2c(O)cccc12)c1ccccc1 | -2.3% | . | 12.6µM* | -2.0% | -2.0% | 1.3%
O=C(c1ccc(S(=O)(=O)N2CCC(c3nc4ccccc4[nH]3)CC2)cc1)N1CCOCC1 | 1.8% | . | 12.6µM* | 0.1% | 0.4% | -1.7%
Clc1ccc([C@@H](c2ccccc2Cl)C(Cl)Cl)cc1 | . | -0.7% | . | -1.2% | . | 0.0%
CCCCCCC/C=C\CCCCCCCCC(=O)O | -0.1% | 0.2% | 12.6µM* | -2.0% | 0.0% | 1.1%
C[C@H]1[C@H](C)CC[C@@]2(C(=O)O)CC[C@]3(C)C(=CC[C@@H]4[C@@]5(C)CC[C@H](O)C(C)(C)[C@@H]5CC[C@@]43C)[C@@H]12 | . | . | . | -2.3% | . | -2.3%[9.22 µM]
Oc1c(CN2CCc3ccccc3C2)cc(Cl)c2cccnc12 | -5.6% | -1.6% | . | 1.4% | -3.1% | .
SMILES | Casp1 inh | HBB splice mod | USP2a inh | Ub-GFP proteasome | Caspase-7 inhib | Epigenetic mod
Nc1ccn([C@@H]2O[C@@H](CO)[C@@H](O)[C@H]2O)c(=O)n1 | 4.1% | 1.4% | 0.6% | 10.1% | 0.9% | -1.1%
Oc1ccc(CN2CCN(Cc3ccccc3)CC2)c2cccnc12 | -1.2% | . | 148.1% | -3.4% | -0.1% | ?
CC(=O)c1ccc(C2C=CC(O)C(CO)O2)cc1 (centres undefined) | 0.9%[11.5 µM] | 3.1%[9.22 µM] | . | . | 0.6%[11.5 µM] | .
Cc1cc(O)c(-c2n[nH]c3c2C(c2cccc(O)c2)N(Cc2cccnc2)C3=O)cc1Cl (centres undefined) | -2.1% | 4.4%[0.369 µM] | 24.7% | 0.0% | 31.6µM* | -2.1%
Nc1ncnc2nc[nH]c12.Nc1ncnc2nc[nH]c12.[Cl][Pt]([Cl])([Cl])[Cl] | . | 1.2%[9.22 µM] | . | 0.6%[9.17 µM] | . | 5.6%[9.22 µM]
COc1ccccc1CNc1ncnc2ccc(-c3ccoc3)cc12 | -4.2% | 2.2% | 222.8% | 1.1% | -5.3% | -0.5%[9.22 µM]
CCNC(=O)[C@@H]1O[C@@H](n2cnc3c(NCc4ccccc4)ncnc32)[C@@H](O)[C@H]1O | . | 0.9% | . | 4.3% | . | -1.2%
NS(=O)(=O)c1ccc(N=Nc2nc3[nH]cnc(=S)c3[nH]2)cc1 | -0.8%[11.5 µM] | 3.98µM* | . | 0.0%[9.17 µM] | 3.4%[11.5 µM] | -3.4%[9.22 µM]
Cc1c(=O)n(OCc2ccccc2F)c2ccccc2[n+]1[O-] | -1.9% | 20µM* | 3.6% | 1.8% | -2.2% | 12.6µM*
Cc1cn([C@H]2C=C[C@H](CO)O2)c(=O)[nH]c1=O | . | 0.3% | . | 0.0% | . | 0.0%
O=C(C1CCCCC1)N1CCC(c2nc3c(nnn3Cc3ccccc3Cl)c(=O)[nH]2)CC1 | 0.0% | . | 33.8% | -3.9% | ? | -1.3%
COCCCN1C(=O)c2[nH]nc(-c3ccccc3O)c2C1c1cccc(Cl)c1 (centres undefined) | -3.0% | 4.2%[0.369 µM] | 35.8% | -1.7% | -1.6% | 4.3%
CN(C)C(=O)CSc1cccc2cccnc12 | -0.7% | -0.7% | 4.3% | -2.7% | -0.9% | ?
COc1cc(/C=C\C(=O)CC(=O)/C=C\c2ccc(O)c(OC)c2)ccc1O | . | . | . | 11.3% | . | -4.7%[9.22 µM]
CCN(CC)c1ccc2cc(-c3nnc(-c4ccncc4)o3)c(=O)oc2c1 | . | . | . | . | . | 2µM*
